Assay [1] is described as follows: A CellTox Green Cytotoxicity Assay to monitor cytotoxicity in HEK293 cells - 32 hour (AID 1224881). Also: nearly all actives have a fitted effect of over 40% in size. The method in brief: (§1)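 Nonlytic real-time cytotoxicity: HEK293 + CellTox Green reagent plated, 5 h preincubation, pintool compound addition (23 nL in DMSO), 37 C for 40 h, fluorescence measured at successive time points.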
A short description of assay [2]: A CellTox Green Cytotoxicity Assay to monitor cytotoxicity in HepG2 cells - 0 hour (AID 1224882). Also: nearly all actives have a fitted effect of over 35% in size. The method in brief:
(§2)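 Read-out is fluorescence of a cyanine dye excluded from live cells that stains DNA of dead HepG2 cells, with signal proportional to cytotoxicity. Plates were read at 0, 8, 16, 24, 32 and 40 h after compound addition.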

Assay [3] is described as follows: A CellTox Green Cytotoxicity Assay to monitor cytotoxicity in HepG2 cells - 32 hour (AID 1224883). Also: nearly all actives have a fitted effect of over 50% in size. An outline of the steps:
as §2

Assay [4] can be described thus: A CellTox Green Cytotoxicity Assay to monitor cytotoxicity in HEK293 cells - 8 hour (AID 1224884). Also: nearly all actives have a fitted effect of over 35% in size. An outline of the steps: as §1
Assay [5] in a line: qHTS RealTime-Glo MT Cell Viability Assay in HepG2 cells - 16 hour (AID 1224885). Also: nearly all actives have a fitted effect of over 50% in size. The method in brief: (§3)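 Real-time, nonlytic viability: 600 HepG2 cells/well mixed with NanoLuc enzyme plus prosubstrate; 5 h settle, compound (DMSO) added by pintool; luminescence monitored over 40 h at 37 C.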
A general note: In qHTS, concentration-response curves come from the screen itself.

Assay [6] is described as follows: qHTS RealTime-Glo MT Cell Viability Assay in HEK293 cells - 24 hour (AID 1224886). Also: top concentration of the series differs between compounds; nearly all actives have a fitted effect of over 50% in size. An outline of the steps: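 Cells + reagent dispensed (600 cells/well, HEK293) → 5 h at 37 C/5% CO2 → 23 nL compound in DMSO pinned → 40 h at 37 C → luminescence read at 0, 8, 16, 24, 32, 40 h.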
Assay [7] can be described thus: qHTS RealTime-Glo MT Cell Viability Assay in HEK293 cells - 8 hour (AID 1224887). Also: top concentration of the series differs between compounds; nearly all actives have a fitted effect of over 50% in size. The method in brief: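 Cells were seeded together with NanoLuc luciferase and a prosubstrate that viable cells reduce to a luciferase substrate. After a 5 h incubation at 37 C/5% CO2, compounds were added and luminescence was measured repeatedly during 40 h of treatment.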
The nature of assay [8]: A CellTox Green Cytotoxicity Assay to monitor cytotoxicity in HEK293 cells - 16 hour (AID 1224888). Also: nearly all actives have a fitted effect of over 35% in size. An outline of the steps:
as §1

Assay [9] can be described thus: qHTS RealTime-Glo MT Cell Viability Assay in HepG2 cells - 0 hour (AID 1224889). Also: nearly all actives have a fitted effect of over 50% in size. An outline of the steps: as §3
Assay [10] in a line: A CellTox Green Cytotoxicity Assay to monitor cytotoxicity in HepG2 cells - 8 hour (AID 1224890). Also: nearly all actives have a fitted effect of over 45% in size. The method in brief: as §2
The nature of assay [11]: qHTS assay to identify small molecule antagonists of the estrogen receptor alpha (ER-alpha) signaling pathway using the BG1 cell line in the presence of 0.1 nM 17-beta-estradiol - cell viability counter screen (AID 1259241). Also: nearly all actives have a fitted effect of over 40% in size. The method in brief: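 Following 5 days in phenol red-free medium with charcoal-stripped serum, VM7Luc4E2 cells received test compounds alongside 0.1 nM 17beta-estradiol (final) at 37C for 22 hr. Live cells were then quantified via protease-substrate fluorescence.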

The nature of assay [12]: qHTS assay to identify small molecule antagonists of the androgen receptor (AR) signaling pathway using the MDA cell line in the presence of 0.5 nM R1881 - cell viability counter screen (AID 1259242). Also: nearly all actives have a fitted effect of over 45% in size. The method in brief: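 Counter screen for cytotoxicity run in the same wells as the AR antagonist reporter screen: MDA-kb2 cells were treated 16 hr with test compounds and 0.5 nM R1881, then live-cell protease activity was measured by fluorescence.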

Assay [13] concerns the target Estrogen receptor (Homo sapiens) (UniProt P03372). Kind of assay: qHTS assay to identify small molecule antagonists of the estrogen receptor alpha (ER-alpha) signaling pathway using the BG1 cell line in the presence of 0.1 nM 17-beta-estradiol (AID 1259244). Also: nearly all actives have a fitted effect of over 50% in size. An outline of the steps: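 Cells: VM7Luc4E2, endogenous ER-alpha, 4x ERE-luc stable. Pre-culture 5 d, phenol red-free, charcoal-stripped FBS. Plated 24 h, compound + E2 0.1 nM final, 22 h 37C/5% CO2. Readout ONE-Glo luminescence.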

A short description of assay [14]: qHTS assay to identify small molecule HDAC inhibitors (AID 1259364). Also: top concentration of the series differs between compounds; nearly all actives have a fitted effect of over 45% in size. The method in brief:
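Luminescence from a cell-permeant luminogenic class I/II HDAC substrate reports endogenous deacetylase activity in intact HCT-116 cells treated with compounds for 2 h.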

The nature of assay [15]: qHTS assay to identify small molecule agonists of the sonic hedgehog signaling (Shh) pathway - cell viability counter screen (AID 1259366). Also: nearly all actives have a fitted effect of over 50% in size. Also: potency is read from the fitted curve at half-maximal effect. The method in brief: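 Compounds in DMSO were pin-transferred onto 3T3 Gli1-Luc cells that had settled 4hr; plates then stood 24hr at 37C and 5% CO2. One hour before the end, CellTiter-Fluor was added and fluorescence recorded.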
Assay [16] can be described thus: qHTS assay to identify small molecule antagonists of the sonic hedgehog signaling (Shh) pathway - cell viability counter screen (AID 1259367). Also: nearly all actives have a fitted effect of over 55% in size. Also: potency is read from the fitted curve at half-maximal effect. The method in brief: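 Seed 3T3 Gli1-Luc cells at 2,000 per well; incubate 4 hr; add compound in DMSO, then conditioned medium; incubate at 37C with 5% CO2; add CellTiter-Fluor after 23 hr; read fluorescence 1 hr later.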

A short description of assay [17]: qHTS assay to identify small molecule agonists of the sonic hedgehog signaling (Shh) pathway (AID 1259368; calls by dose curve;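 also: NIH/3T3-derived 3T3Gli1-Luc cells carrying a stable Gli1-driven firefly luciferase reporter; series mostly up to about 92 µM; nearly all actives have a fitted effect of over 15% in size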). The method in brief:
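3T3Gli1-Luc (NIH/3T3 clone, stable Gli1-Luc); 4 hr pre-incubation, then cpd in DMSO 24 hr, 37 C/5% CO2; luciferase reagent 30 min RT; luminescence.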

Assay [18] can be described thus: qHTS assay to identify small molecule HDAC inhibitors - cell viability counter screen (AID 1259365). An outline of the steps:
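HCT-116 wild-type, overnight attachment; 2hr drug exposure, 37C; CellTiter-Glo luminescent ATP readout after 30min RT.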

The nature of assay [19]: qHTS assay to identify small molecule phospholipidosis (PLD) inducers (AID 1259344; active = well fitted curve in the direction sought with a large enough effect; an effect the other way counts as inactive or inconclusive). The method in brief: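 Quantitative HTS in HepG2: compound plus LipidTOX Red dye for 24 h, paraformaldehyde fixation with Hoechst 33342, widefield high-content imaging; amiodarone as positive and DMSO as negative control.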
In assay [20] the target is Androgen receptor (Homo sapiens) (UniProt P10275). Kind of assay: qHTS assay to identify small molecule antagonists of the androgen receptor (AR) signaling pathway using the MDA cell line in the presence of 0.5 nM R1881 (AID 1259243). Also: nearly all actives have a fitted effect of over 50% in size. The method in brief:
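Luciferase luminescence is the read-out: compounds are tested for suppressing 0.5 nM R1881-driven MMTV reporter activity in MDA-kb2 cells after 16 hr at 37C.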

Records with an inconclusive call do not appear. Calls of active or inactive are those of the source. Unless noted, calls follow the shape of the dose curve; as a rule, active = well fitted curve in the direction sought with a large enough effect in the repeat runs; inconclusive = weak or mixed curves; inactive = no such curve, though single readings can be large; an effect the other way counts as inactive or inconclusive.

Sequence of Estrogen receptor (Homo sapiens) (P03372 whole entry, looked up): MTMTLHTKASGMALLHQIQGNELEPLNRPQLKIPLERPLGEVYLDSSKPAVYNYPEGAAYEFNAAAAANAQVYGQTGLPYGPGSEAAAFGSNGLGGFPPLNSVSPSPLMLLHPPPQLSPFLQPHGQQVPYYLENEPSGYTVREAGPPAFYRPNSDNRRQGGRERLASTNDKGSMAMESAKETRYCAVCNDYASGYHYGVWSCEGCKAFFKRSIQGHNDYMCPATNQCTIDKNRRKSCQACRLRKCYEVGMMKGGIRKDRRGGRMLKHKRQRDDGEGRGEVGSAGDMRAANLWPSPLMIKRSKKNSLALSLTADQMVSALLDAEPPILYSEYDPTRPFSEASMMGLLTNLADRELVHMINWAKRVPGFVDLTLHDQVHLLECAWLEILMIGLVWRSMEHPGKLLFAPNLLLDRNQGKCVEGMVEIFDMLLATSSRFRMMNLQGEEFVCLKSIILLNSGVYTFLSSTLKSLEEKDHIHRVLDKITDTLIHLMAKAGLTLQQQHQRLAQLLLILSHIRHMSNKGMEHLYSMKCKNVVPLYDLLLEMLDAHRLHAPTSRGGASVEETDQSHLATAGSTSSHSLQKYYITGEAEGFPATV
Sequence of Androgen receptor (Homo sapiens) (P10275 whole entry, looked up): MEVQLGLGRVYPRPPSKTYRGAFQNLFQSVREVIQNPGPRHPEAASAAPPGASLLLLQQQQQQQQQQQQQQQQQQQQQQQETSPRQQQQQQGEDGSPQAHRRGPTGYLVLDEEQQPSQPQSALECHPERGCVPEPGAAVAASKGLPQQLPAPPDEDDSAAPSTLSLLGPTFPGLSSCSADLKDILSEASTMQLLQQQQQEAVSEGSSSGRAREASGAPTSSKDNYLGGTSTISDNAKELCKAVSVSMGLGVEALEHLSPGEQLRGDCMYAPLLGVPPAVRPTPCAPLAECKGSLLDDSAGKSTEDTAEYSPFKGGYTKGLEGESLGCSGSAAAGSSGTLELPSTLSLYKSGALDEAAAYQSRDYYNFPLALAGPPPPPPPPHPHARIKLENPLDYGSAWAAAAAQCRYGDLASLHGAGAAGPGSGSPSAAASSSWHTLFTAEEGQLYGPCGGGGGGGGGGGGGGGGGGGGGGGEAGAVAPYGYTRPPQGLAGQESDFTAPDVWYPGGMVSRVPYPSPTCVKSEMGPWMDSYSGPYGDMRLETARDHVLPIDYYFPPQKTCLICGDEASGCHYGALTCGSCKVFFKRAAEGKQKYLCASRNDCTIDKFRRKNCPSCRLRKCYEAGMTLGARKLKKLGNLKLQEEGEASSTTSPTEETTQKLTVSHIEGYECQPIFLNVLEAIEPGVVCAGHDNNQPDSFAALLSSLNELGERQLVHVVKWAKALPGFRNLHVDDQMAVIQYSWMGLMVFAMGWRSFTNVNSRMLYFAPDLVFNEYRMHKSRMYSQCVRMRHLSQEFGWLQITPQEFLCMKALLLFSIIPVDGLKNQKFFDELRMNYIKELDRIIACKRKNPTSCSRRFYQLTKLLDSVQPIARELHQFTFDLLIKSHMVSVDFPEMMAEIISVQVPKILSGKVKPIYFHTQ

With `CC(Cl)CCl` (configuration not stated), the Potency entry in assay [1], in assay [2], in assay [3], in assay [4], in assay [5] and in [6] was “inactive” in each case. Moreover, the Potency result in assay [7], in assay [8], in [9], in assay [10], in assay [11] and in assay [12] was “inactive” in each case. Further, the Potency entry in assay [13], in assay [14], in [15], in [16] and in assay [17] was “inactive” throughout.

With `Cc1cnc2c(C(=O)O)c(Cl)ccc2c1`, the Potency result in [1], in [2], in assay [3], in assay [4], in assay [5] and in assay [6] was “inactive” in each case. Also, the Potency result in assay [7], in assay [8], in [9], in [10], in assay [11] and in assay [12] was “inactive” in each case. Also, the Potency result in [13], in [14], in [18], in assay [15], in [16] and in assay [17] was “inactive” each time.

Consider `CC(Cc1ccc(OCC(=O)O)cc1)NCC(O)c1csc(C(F)(F)F)n1` (configuration not stated), for which the Potency result in assay [1], in assay [2], in assay [3], in assay [4], in [5] and in assay [6] was “inactive” throughout. Besides, the Potency entry in assay [7], in assay [8], in assay [9], in [10], in assay [11] and in assay [12] was “inactive” each time. Moreover, the Potency result in assay [13], in assay [14], in assay [18] and in [17] was “inactive” each time. Moreover, the Potency in [15] is 6.11 µM (active); in assay [16] it was 3.86 µM (active).

For `Clc1ccc(C2(Cn3cncn3)OCCO2)c(Cl)c1`, the Potency result in assay [1], in assay [2], in [3], in assay [4], in assay [5] and in assay [6] was “inactive” throughout. Further, the Potency entry in [7], in assay [8], in [9], in assay [10], in assay [11] and in assay [12] was “inactive” throughout. Besides, the Potency result in assay [13], in [14], in [18], in assay [15], in [16] and in [17] was “inactive” throughout. Further, the outcome in [19] was inactive.

As to `ClC1=C(Cl)[C@]2(Cl)[C@@H]3[C@H]4C[C@H]([C@@H]5O[C@H]45)[C@@H]3[C@@]1(Cl)C2(Cl)Cl`, the Potency entry in assay [1], in [2], in [3], in [4], in assay [5] and in [6] was “inactive” each time. For the same molecule, the Potency result in [7], in [8], in assay [9], in assay [10], in assay [11] and in [12] was “inactive” each time. Besides, the Potency result in assay [13], in assay [14], in [18] and in assay [17] was “inactive” in each case. The call in [19] was inactive. Moreover, in assay [16], the Potency is 68.5 µM (active).

Regarding `ClC1(Cl)C2(Cl)C3(Cl)C4(Cl)C(Cl)(Cl)C5(Cl)C3(Cl)C1(Cl)C5(Cl)C24Cl` (configuration not stated), the Potency result in assay [1], in assay [2], in [3], in [4], in [5] and in assay [6] was “inactive” throughout. The Potency entry in assay [7], in [8], in [9], in [10], in assay [11] and in assay [12] was “inactive” throughout. For the same molecule, the Potency entry in [20], in assay [13], in assay [14], in [16] and in assay [17] was “inactive” throughout.

The values are drawn from PubChem BioAssay (Tox21).
